Reference: ChEMBL document CHEMBL3433997, “St. Jude Leishmania screening dataset” (2016)

Legend:
Type in all cases: functional
[1] = target: Solute carrier family 2, facilitated glucose transporter member 1 (Homo sapiens) (UniProt P11166); assay: ST_JUDE_LEISH: Cytotoxicity at 2uM final concentration against transgenic Leishmania Mexicana promastigotes LmGLUT1 that are glucose transport deficient and complemented with the human glucose transporter GLUT1. Activity is measured by DNA content using SYBR green in vitro
[2] = target: Hexose transporter 1 (Plasmodium falciparum) (UniProt O97467); assay: ST_JUDE_LEISH: Cytotoxicity at 2uM final concentration against transgenic Leishmania Mexicana promastigotes LmPfHT that are glucose transport deficient and complemented with the Plasmodium falciparum hexose transporter. Activity is measured by DNA content using SYBR green in vitro
[3] = target: Glucose transporter (Leishmania mexicana) (UniProt O61059); assay: ST_JUDE_LEISH: Cytotoxicity at 2uM final concentration against transgenic Leishmania Mexicana promastigotes LmGT2 that are glucose transport deficient and complemented with the L. Mexicana glucose transporter 2. Activity is measured by DNA content using SYBR green in vitro

Chain of Solute carrier family 2, facilitated glucose transporter member 1 (Homo sapiens) (P11166 whole entry): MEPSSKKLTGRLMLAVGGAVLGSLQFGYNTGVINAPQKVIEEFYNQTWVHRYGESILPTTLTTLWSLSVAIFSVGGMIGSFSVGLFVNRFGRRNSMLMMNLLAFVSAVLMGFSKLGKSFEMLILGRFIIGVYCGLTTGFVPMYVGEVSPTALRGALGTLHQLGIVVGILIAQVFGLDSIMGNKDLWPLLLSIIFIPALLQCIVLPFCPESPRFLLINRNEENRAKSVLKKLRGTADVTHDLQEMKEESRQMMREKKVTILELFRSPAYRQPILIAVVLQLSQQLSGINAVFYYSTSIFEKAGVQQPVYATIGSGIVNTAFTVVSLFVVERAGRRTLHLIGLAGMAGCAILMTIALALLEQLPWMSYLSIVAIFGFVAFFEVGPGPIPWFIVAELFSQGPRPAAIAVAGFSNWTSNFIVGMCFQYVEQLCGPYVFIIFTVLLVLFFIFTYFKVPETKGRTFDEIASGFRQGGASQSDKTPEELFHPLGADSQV

SMILES | inhibition [1] [%] | inhibition [2] [%] | inhibition [3] [%]
CC(C)[C@H](NC(=O)c1ccc(O)c(-c2ccc(Cl)c(Cl)c2)c1)C(=O)NCCN1CCCCC1 | -0.08 | 1.9 | -1.44
COCCNC(=O)c1ccc(OC2CCN(CC(C)=Cc3ccccc3)CC2)c(Cl)c1 | 2.65 | 3.32 | 1.03
CN1CCC(NCc2ccc(-c3cccc(-c4nc5ccccc5[nH]4)c3)cc2)CC1 | 1.67 | 2.05 | 1.64
COc1cc(Cc2cnc(N)nc2N)ccc1OCc1ccc(-c2ccccc2C#N)cc1 | 0.17 | 0.47 | -0.89
NC(=O)Nc1ccc2c(Nc3ccc(OCc4ccccc4)cc3)ncnc2c1 | -1.45 | -0.35 | -2.05
CN(C)CCOc1ccc(N2CCN(CCCCNC(=O)c3ccc(NC(=O)c4ccc(Cl)cc4)cc3)CC2)cc1 | 0.54 | 0.36 | 3.48
CCCCC(=O)Nc1cc(=O)[nH]c2nc(-c3ccc(Cl)cc3)nn12 | -1.02 | 3.54 | -0.39
Cc1cc(OCc2ccncc2)cc2c1C(=O)CC(C)(C)O2 | -0.52 | 2.18 | 0.39
COc1ccc(Nc2nccc(N3CCC(NC(=O)c4cc5ccccc5s4)C3)n2)cc1 (centres undefined) | -3.12 | 1.28 | -1.61
COc1cc2nc(N3CCC(CNC(=O)/C=C/c4cccc(C)c4)CC3)nc(N)c2cc1OC | 7.71 | 0.18 | -0.03
CCc1cn2c3c(cc(C(=O)N[C@@H](Cc4ccccc4)[C@H](O)CNC4CCC4)cc13)N(C)S(=O)(=O)CC2 | 2.42 | 5.19 | 1.83
O=C(NCCCN1CCN(c2cccc(Cl)c2)CC1)c1ccc(-c2nc3cc(Cl)c(Cl)cc3[nH]2)cc1 | 11.3 | 8.6 | 13.7
COc1ccc2ncc(C#N)c(CCN3CCC(NCc4ccc5c(c4)OCCO5)CC3)c2c1 | 48.5 | 64.6 | 83.2
Cc1cc(N[C@@H](CC(C)C)C(=O)Nc2ccccc2)nc(Nc2ccccc2)n1 | 1.17 | -0.52 | -0.1
Cc1cc(N[C@@H](CC(C)C)C(=O)Nc2ccccc2)nc(NCCc2ccc(F)cc2)n1 | 4.85 | 1.97 | 1.72
Cn1nc(-c2ccccc2F)c2cc(C(=O)Nc3cccnc3)sc21 | 3.76 | 2.08 | 2.9
Fc1cccc(COc2ccc(Nc3ncnc4sc(C#C[C@H]5CCCN5)cc34)cc2F)c1 | 0.5 | 2.54 | 0.52

SMILES | inhibition [1] [%] | inhibition [2] [%] | inhibition [3] [%]
COc1ccc2nc(Nc3nc(-c4ccccn4)cs3)sc2c1 | 11.7 | 16 | 5.62
Clc1ccccc1CNc1noc(-c2sccc2Br)n1 | 0.33 | 2.84 | 1.17
Cc1cc(NS(=O)(=O)c2cccc(C(C)N3CCC(N4CCCC4)CC3)c2)ccc1C(C)C (centres undefined) | 6.44 | 5.82 | 1.55
COc1cc2nc(-c3ccc(Br)cc3)cc(N)c2cc1OC | 64.2 | 23.6 | 29.1
CN(C)CCCOc1cc(NC(=O)Nc2ccc(-c3ccncc3)c3ccccc23)ccc1I | 6.91 | 6.1 | 7.69
Cc1noc(C)c1-c1cccc(CNCc2cccc(-c3ccc(-c4nc5cccc(C)c5[nH]4)s3)c2)c1 | 2.85 | 2.47 | 2.66
CS(=O)(=O)c1cc2c(Nc3ccc(N4CCOCC4)cc3)c(C(N)=O)cnc2cc1Br | 4.41 | 1.07 | 3.69
Fc1ccc(-c2nc(NCc3cccc(C(F)(F)F)c3)nn2-c2cccc(C(F)(F)F)c2)cc1C(F)(F)F | 1.81 | 1.48 | 2.56
c1ccc(COc2ccc(Cn3ccc(-c4ccc(-n5ccnc5)cc4)n3)cc2)cc1.c1ccc(COc2ccc(Cn3nccc3-c3ccc(-n4ccnc4)cc3)cc2)cc1 | 0.24 | 1.54 | 1.48
Cc1nc2ccc(F)cc2n1C1CCN(C(=O)Cc2ccc(F)c(F)c2)CC1 | -1.6 | -1.91 | 1.89
COc1cccc(C2CCCN(CCCCNC(=O)c3ccc(NC(=O)c4ccc(Cl)cc4)cc3)C2)c1 (centres undefined) | 2.97 | 4.25 | 3.02
CC1CCCC(C)N1C[C@@H](O)CNS(=O)(=O)c1cccc(C(F)(F)F)c1 (some centres undefined) | 0.21 | 0.37 | -0.01
Fc1cccc(COc2ccc(Nc3ncnc4sc(C#C[C@H]5CC[C@H](CNCC(F)(F)F)N5)cc34)cc2Cl)c1 | 1.63 | 1.52 | 1.3
COc1ccc2ncc(F)c(CCN3C4CCC3CC(NCc3cc5c(cn3)OCS5)C4)c2n1 (centres undefined) | 32.5 | 41.5 | 64.1
CC1CCNc2ccc(Cc3cnc(N)nc3N)cc21 (centres undefined) | 2.12 | 1.47 | 2.05
CCCCCCCCCCN1C(=O)C2C(CCCCNC(C)=O)NC3(C(=O)N(Cc4ccc(C(C)(C)C)cc4)c4ccccc43)C2C1=O (centres undefined) | 9.76 | 9.32 | 3.53
